Screening data from PubChem.
Shown are actives, neighbours in structure and some others; about 1.3% of the full set was active somewhere.
KLK7 zymogen act = activates the human kallikrein-7 zymogen; activation, % at 7 µM; P49862; purified proKLK7, EDANS-DABCYL substrate fluorescence; 100% is mature enzyme control, 0% vehicle; 370,000 compounds, 0.9% hits;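 active means activation above the mean of all tested compounds plus 3 SD, computed per campaign excluding outliers beyond control limits, cut at about 13% in these data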
NPR1 activator = GC-A (human) enzyme activation; P16066; activation, % at 10 µM; 370,000 compounds, 0.14% hits; HEK293 GC-A cells, cGMP TR-FRET, EC30 ANP; 0% at EC30 ANP, 100% saturating ANP; in the data active means activation above about 40%
NPR2 activator = GC-B (human) receptor activation | 370,000 compounds, 0.11% hits | P20594 | HEK293-GC-B cells, CNP EC30, cGMP TR-FRET; 0% at EC30 CNP, 100% saturating CNP | activation, % at 10 µM;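 active means activation at 10 µM reaching about 35% in either raw or pattern-adjusted values, limit read from the data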
HIF act = HIF pathway transcriptional activation; U2OS HRE-luciferase reporter, luminescence; normalized: DMSO 0%, desferrioxamine 100%; activation, % at 7.5 µM (by protocol); 300,000 compounds, 0.32% hits;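 active means mean activation of at least 10% of the iron chelator positive control signal, with at least half of replicates also reaching 10%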
KLK7 act conf = confirmation of human kallikrein-7 zymogen activators | activation, % at 7 µM | purified proKLK7, EDANS-DABCYL substrate fluorescence; scaled: vehicle 0, mature enzyme 100 | 3,200 compounds, 68% hits | shares compounds with KLK7 zymogen act;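 active means activation, as change over the incubation, above the mean of all tested compounds plus 3 SD, cut at about 13% in these data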
EDANS interfere = fluorescence interference counter-screen for KLK7 activators | activation, % at 7 µM | shares compounds with KLK7 zymogen act | EDANS-DABCYL substrate fluorescence interference, no enzyme, 4 h; solvent 0%, active enzyme control 100% | 3,200 compounds, 80% hits;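 active means activation above the all-compound mean plus 3 SD, ignoring values outside control-based bounds, cut at about 4.8% in these data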;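 further: value is the 4 h activation minus the activation read at time zero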
* hit, by the source's call; . = no result given.

SMILES	KLK7 zymogen act	NPR1 activator	NPR2 activator	HIF act	KLK7 act conf	EDANS interfere
CCOC(=O)c1ccc(Oc2c(C)oc3c(CN4CCN(C)CC4)c(O)ccc3c2=O)cc1	118.8*	1.4	7.6	-0.2	75.9*	70.2*
COc1cccc(C2C=C(c3ccc(OC)cc3OC)Nc3nnnn32)c1 (stereo not given)	.	.	.	2.3	.	.
CCc1c2c3n4c1CCC[C@@H]4C[C@@H]3O[Si](C(C)C)(C(C)C)OC(C)C2=O (stereo not given in full)	.	-11.5	-7.8	.	.	.
CCOC(=O)c1cc2c(=O)n3ccccc3nc2n(C)c1=NC(=O)c1c(-c2c(F)cccc2Cl)noc1C	3.8	-24.9	-16.1	-0.5	.	.
O=C(O)c1ccccc1-c1ncc(-c2ccccc2)o1	1.2	6.9	2.2	-0.2	.	.
COc1ccc(CN2CN3Cc4ccccc4C3CS2(=O)=O)cc1 (stereo not given)	0.3	-1.5	1.8	.	.	.
N#CC(Sc1ccccn1)c1ccc(Cl)cc1 (stereo not given)	15.8*	3.0	4.7	0.1	10.1	12.4*
Cc1ccc(S(=O)(=O)c2cc3ccc(O)cc3oc2=O)cc1C	43.6*	2.3	4.0	0.2	62.0*	67.9*
CN1CC(=O)N2[C@@H](C[C@]3(c4c[nH]c5ccccc45)c4ccccc4N(S(=O)(=O)c4ccccc4)[C@H]23)C1=O	.	-3.0	-9.1	.	.	.
CCCCNC(=O)c1cc2c(=O)n3cccc(C)c3nc2n(Cc2ccncc2)c1=N	44.5*	11.6	0.7	-0.4	0.0	-1.7
CCN1CCN(c2nc3c(C)cccn3c(=O)c2/C=C(\C#N)C(=O)NCCOC)CC1	29.8*	8.2	-3.1	-3.8	19.6*	20.8*
Cc1c(C)c2cc(Cl)c(O)c(CN(C)C)c2oc1=O	73.8*	9.8	0.9	-0.1	62.6*	65.3*
CCCCCn1c(=NC(=O)c2ccco2)c(C(=O)OCC)cc2c(=O)n3ccccc3nc21	23.7*	4.4	-0.2	-0.4	32.6*	38.0*
COCCNS(=O)(=O)c1ccc2c(c1)Cc1cc(S(=O)(=O)NCCOC)ccc1-2	0.1	-0.2	4.3	0.2	.	.
CN(CCC#N)C(=O)COC(=O)c1cc(Cl)cc(Cl)c1N	16.1*	2.5	-7.7	-1.4	11.8	11.3*
Cc1ccc(-c2cnc(-c3ccncc3)o2)cc1	73.7*	0.1	-4.4	2.7	65.0*	69.8*
CCOc1ccc(/C=N/NC(=O)c2nnn(-c3nonc3N)c2-c2cccs2)cc1	80.3*	-1.5	4.0	-0.2	-28.1	-231.5
COc1ccc(-c2cc(=O)oc3c(C)c(O)c(CN(C)C)cc23)cc1	13.8*	13.3	1.7	0.4	-4.7	-7.2
CC(C)Sc1nc(N2CCOCC2)c2c(c1C#N)CC(C)(C)N(C)C2	35.2*	12.4	9.9	-0.2	0.4	1.5
COc1ccc(-c2nnc(SCc3cccc(F)c3)n2-c2ccccc2)cc1	0.1	-3.1	-1.5	.	.	.
COc1ccc(-c2cc(C(=O)N=Nc3c(O)[nH]c4ccccc34)[nH]n2)cc1	0.5	0.6	11.4	.	.	.
Cc1cccc(-n2c(=O)c(C#N)cc3c(=O)n4ccccc4nc32)c1	16.2*	2.7	-0.5	-0.1	51.4*	72.4*
c1cc2c3c(cccc3c1)C(N1CCCCCC1)=N2	51.8*	.	.	-0.4	7.2	9.4*
COc1cccc(-c2ccc(CC[C@H]3O[C@H]4CC[C@@H](CO)O[C@H]4C[C@H]3NC(=O)c3cnccn3)cc2)c1	0.3	3.4	-3.7	.	.	.
Cc1ccc(S(=O)(=O)NN2C(=O)c3ccccc3NC2C)cc1 (stereo not given)	39.0*	-2.9	2.8	-0.2	11.4	11.0*
SMILES	KLK7 zymogen act	NPR1 activator	NPR2 activator	HIF act	KLK7 act conf	EDANS interfere
Cc1cc(=O)oc2c3c(cc(OCC(=O)N4CCC[C@H]4C(=O)O)c12)OC(C)(C)CC3	34.8*	7.0	-3.0	0.2	65.6*	64.5*
Nc1ccc2nc(-c3ccccc3)[nH]c2c1	77.4*	-9.8	-0.3	4.9	61.2*	75.6*
COc1ccc(OC)c(S(=O)(=O)N2CCCC(c3noc(-c4ccc(C)cc4)n3)C2)c1 (stereo not given)	0.9	1.1	-2.2	.	.	.
CNc1cncc(-c2ccc(O)cc2C)n1	2.8	0.7	4.6	.	.	.
Cc1nc2ccc(-c3nc4cc(N)ccc4o3)cc2[nH]1	28.0*	11.7	-1.6	-1.2	45.9*	49.2*
COc1ccc(N(C)C(=O)c2sc(Cl)nc2C)cc1	-0.6	-4.6	4.4	-0.7	.	.
O=c1c2cc(N3CCOCC3)ccc2[nH]c(=S)n1Cc1ccc(Cl)cc1	-3.7	31.7	13.6	2.8	.	.
Cc1cc(C)cc(OCC(C)CN2CCC(C(O)(c3ccccc3)c3ccccc3)CC2)c1 (stereo not given)	-0.2	-7.8	-5.2	.	.	.
CC(c1nc2ccccc2[nH]1)n1c(=O)c(-c2cccnc2)nc2ccccc21 (stereo not given)	-1.9	-5.4	-3.3	.	.	.
COc1ccc(C2=Cc3ccc(OC(C)=O)cc3OC2)cc1	24.5*	5.6	5.3	.	13.6*	11.1*
O=C(CN1c2cccc3cccc(c23)S1(=O)=O)N1CCCCC1	14.5*	2.5	5.3	.	11.9	12.9*
O=C(c1cc(-c2cccs2)nc2ccccc12)N1CCN(c2ccccc2O)CC1	-1.7	4.4	-1.1	-0.2	.	.
COC(=O)[C@]12C[C@H](CC(=O)N3CCN(C(=O)c4ccco4)CC3)C(=O)N(Cc3cccc4ccccc34)C1=C[C@H](C(C)(C)C)O[C@@H]2C	0.6	-2.1	-9.0	.	.	.
CCCn1c(CCC(=O)O)ccc1-c1cccs1	3.2	1.8	-0.9	-0.5	.	.
O=C(NCC1COCCO1)C1CCN(S(=O)(=O)c2cccs2)CC1 (stereo not given)	0.2	2.4	8.8	.	.	.
Cc1cccn2c(=O)c(/C=C(\C#N)C(N)=O)c(N3CCN(Cc4ccc5c(c4)OCO5)CC3)nc12	15.1*	-11.7	-11.5	-0.2	2.7	3.5
Cc1cccn2c(=O)c3cc(C(=O)NC4CCCC4)n(C)c3nc12	-0.2	8.7	11.4	1.8	.	.
Oc1ccc(CNc2ccc(C(F)(F)F)cc2F)c2cccnc12	.	0.9	0.3	.	.	.
Cc1ccc(-n2c(SCC(=O)c3ccc(F)cc3)nnc2-c2cnccn2)cc1	0.7	4.1	-9.5	.	.	.
COc1cc2c(cc1OC)C1c3ccc(OC)c(OC)c3OCC1(O)C2 (stereo not given)	-0.2	1.1	2.0	.	.	.
CCOC(=O)[C@]12CCCCC/C=C\1N(CCc1ccc(Cl)cc1)C(=O)[C@H]2CC(=O)NCC1CCCCC1	0.1	-2.7	2.1	.	.	.
